About 79,000 compounds went through this panel and 15% of them were active in at least one assay; those are over-represented in the sample as a whole. Active and inactive are the calls of the source. No stated cut-off is given here; in the data, active means growth inhibition above about 70%; inactive means the rest.
Key:
[1] = NCI Yeast Anticancer Drug Screen. Data for the wt1 strain (AID 149);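 further: 0% = growth of vehicle-treated wt1 cultures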; conditions: S. cerevisiae wt1 strain (SPY 50644) growth inhibition, hits give high values
Outline: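 The wt1 strain was treated with compounds, and growth was compared with vehicle-treated cultures to give inhibition.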

[2] = NCI Yeast Anticancer Drug Screen. Data for the rad50EPP+ strain (AID 151);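 further: 0% = growth of vehicle-treated control cultures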; conditions: S. cerevisiae rad50 mutant strain, hits give high values
Outline: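 Read-out is yeast growth inhibition relative to vehicle; cells used were the rad50EPP+ strain.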

[3] = NCI Yeast Anticancer Drug Screen. Data for the mgt1 strain (AID 153); conditions: S. cerevisiae mgt1 mutant growth inhibition, hits give high values
Outline: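 Measured: inhibition of mgt1 yeast growth by compound, normalized to vehicle-treated cultures.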

[4] = NCI Yeast Anticancer Drug Screen. Data for the rad50 strain (AID 155);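 further: 0% = growth of vehicle-only cultures of the same strain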; conditions: S. cerevisiae rad50 strain growth inhibition, hits give high values
Outline: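 Cells are treated with compound, grown, and their growth is then scored against vehicle-only cultures of the same repair-deficient yeast strain.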

[5] = NCI Yeast Anticancer Drug Screen. Data for the mec2-1 strain (AID 157); conditions: S. cerevisiae mec2-1 strain, hits give high values
Outline: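 Using mec2-1 yeast: add compound, measure growth, express inhibition versus vehicle-treated cultures.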

[6] = NCI Yeast Anticancer Drug Screen. Data for the rad14 strain (AID 159);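 further: 0% = growth of vehicle-treated control cultures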; conditions: S. cerevisiae rad14 strain growth inhibition, hits give high values
Outline: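 Readout: yeast growth inhibition, referenced to vehicle-only cultures. Strain bears a defined alteration in DNA damage repair.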

[7] = NCI Yeast Anticancer Drug Screen. Data for the sgs1 mgt1 strain (AID 161);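 further: 0% = growth of cultures given vehicle only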; conditions: S. cerevisiae sgs1 mgt1 strain, hits give high values
Outline: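 This yeast growth screen uses a strain with defined DNA-repair lesions; compound-treated growth is compared with vehicle-treated growth.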

[8] = NCI Yeast Anticancer Drug Screen. Data for the CLN2oe strain (AID 163);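 further: 0% = growth of vehicle-only control cultures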; conditions: S. cerevisiae CLN2oe strain, hits give high values
Outline: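 Whole-cell yeast growth assay. A strain engineered for altered cell-cycle control received compound, and inhibition relative to vehicle-treated cultures was recorded.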

[9] = NCI Yeast Anticancer Drug Screen. Data for the cln2 rad14 strain (AID 165);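 further: 0% = growth equal to vehicle treated cultures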; conditions: S. cerevisiae cln2 rad14 strain, hits give high values
Outline: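 Yeast strain cln2 rad14, bearing defects in cell cycle control and DNA repair, serves as the test system; values reflect growth inhibition compared with vehicle.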

[10] = NCI Yeast Anticancer Drug Screen. Data for the bub3 strain (AID 167); conditions: S. cerevisiae bub3 mutant strain, hits give high values
Outline: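 Part of a panel of yeast mutants defective in DNA damage repair or cell cycle regulation. Each strain is grown with compound, and inhibition is calculated relative to solvent-treated cultures.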

[11] = NCI Yeast Anticancer Drug Screen. Data for the wt2 strain (AID 169);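 further: 0% = growth of vehicle-treated yeast cultures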; conditions: S. cerevisiae wt2 strain growth inhibition, hits give high values
Outline: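 Treated yeast vs. vehicle-treated yeast: growth inhibition determined.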

[12] = at 5.0 µM (retest, dose inferred, filed as 0.5)
[13] = at 50.0 µM (retest, dose inferred, filed as 5.0)

Measured: growth inhibition

CCCCCCCCCCCCOC1C(COCCN2CCCC2)OC2OC(C)(C)OC21 (stereo not given)
active: [1]; at 11.0 µM 93% | [1]; at 33.0 µM 99% | [1]; at 100.0 µM 99% | [2]; at 33.0 µM 97% | [2]; at 100.0 µM 98% | [3]; at 11.0 µM 97% | [3]; at 33.0 µM 98% | [3]; at 100.0 µM 98% | [4]; at 11.0 µM 98% | [4]; at 33.0 µM 98% | [4]; [13] 99% | [4]; at 50.0 µM 93% | [4]; at 100.0 µM 98% | [5]; at 11.0 µM 97% | [5]; at 33.0 µM 99% | [5]; [13] 99% | [5]; at 50.0 µM 93.4% | [5]; at 100.0 µM 98% | [6]; at 11.0 µM 98% | [6]; at 33.0 µM 98% | [6]; at 100.0 µM 98% | [7]; [13] 99% | [7]; at 50.0 µM 90.2% | [8]; at 11.0 µM 71% | [8]; at 33.0 µM 98% | [8]; at 100.0 µM 98% | [9]; [13] 97% | [9]; at 50.0 µM 90.3% | [10]; at 11.0 µM 96% | [10]; at 33.0 µM 98% | [10]; [13] 98% | [10]; at 50.0 µM 88.5% | [10]; at 100.0 µM 98% | [11]; at 11.0 µM 78% | [11]; at 33.0 µM 98% | [11]; at 100.0 µM 98%
inactive: [1]; at 1.2 µM 23% | [1]; at 3.7 µM 15% | [2]; at 1.2 µM 36% | [2]; at 3.7 µM 27% | [2]; at 11.0 µM 2% | [3]; at 1.2 µM 3% | [3]; at 3.7 µM 2% | [4]; at 1.2 µM 5% | [4]; at 3.7 µM 1% | [4]; [12] 13% | [5]; at 1.2 µM 18% | [5]; at 3.7 µM 11% | [5]; [12] 2% | [6]; at 1.2 µM 11% | [6]; at 3.7 µM 14% | [7]; [12] 19% | [8]; at 1.2 µM -5% | [8]; at 3.7 µM 23% | [9]; [12] 42% | [10]; at 1.2 µM -18% | [10]; at 3.7 µM -16% | [10]; [12] 29% | [11]; at 1.2 µM -13% | [11]; at 3.7 µM -28%
